Data published in PubChem BioAssay (NCATS).
Results filed as inconclusive are left out. Where a call stands in place of a potency, no number is given. Activity calls are given as the source filed them. The call rests on the fitted dose curve. Residues, ends and D or L forms follow the SMILES beside them.

Assay: Cytotoxicity counterscreen for inhibitors of SARS-CoV-2 cell entry (AID 1645845); further: nearly all actives have a fitted effect of over 50% in size
Details: cell viability (SARS-CoV-2 entry assay cells); series mostly up to 57.1 µM
Method in brief: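 After a 15 min room-temperature ATPLite 1step step, luminescence reflected ATP remaining in HEK293-ACE2 cells exposed to compound for 1 h plus 48 h at 37 C, with percent activity set by cell and no-cell controls.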

Which Potency does the source give for `CCCCOC(=O)c1ccc(O)cc1` here?
Its Potency is “inactive”.

Which Potency does the source give for `C#C[C@]1(O)CC[C@H]2[C@@H]3CCc4cc(OC5CCCC5)ccc4[C@H]3CC[C@@]21C` here?
Its Potency is “inactive”.

Which Potency does the source give for `COc1ccnc(CS(=O)c2nc3ccc(OC(F)F)cc3[nH]2)c1OC` (centres undefined) here?
The Potency was “inactive”.

For `CC(CCc1ccc(O)cc1)NCCc1ccc(O)c(O)c1` (centres undefined), which Potency is on record?
Its Potency is “inactive”.

Which Potency does the source give for `COC(=O)[C@H](Cc1ccccc1)NC(=O)[C@@H](N)CC(=O)O` (H-Asp-Phe-OMe) here?
The Potency was “inactive”.

For `CCCCC[C@H](O)/C=C/[C@@H]1[C@H]2C/C(=C/CCCC(=O)O)O[C@H]2C[C@H]1O`, which Potency is on record?
The Potency was “inactive”.

With `COC(=O)/C=C\C(=O)OC` as the compound, how does the Potency read?
The Potency was “inactive”.

Which Potency does the source give for `NC(CO)(CO)CO` here?
Its Potency is “inactive”.

With `CO/N=C(/C(=O)N[C@@H]1C(=O)N2C(C(=O)OCOC(=O)C(C)(C)C)=C(C)CS[C@H]12)c1csc(N)n1` as the compound, how does the Potency read?
The Potency was “inactive”.

For `COc1c(N2C[C@@H]3CCCN[C@@H]3C2)c(F)cc2c(=O)c(C(=O)O)cn(C3CC3)c12`, which Potency is on record?
The Potency was “inactive”.

With `CC(CC(C#N)(c1ccccc1)C(C)C)N(C)C` (centres undefined) as the compound, how does the Potency read?
Its Potency is “inactive”.

With `COCCCOc1ccnc(CS(=O)c2nc3ccccc3[nH]2)c1C` (centres undefined) as the compound, how does the Potency read?
Its Potency is “inactive”.

For `Cc1c(Nc2ncccc2C(=O)O)cccc1C(F)(F)F`, which Potency is on record?
The Potency was “inactive”.

With `CC(=O)Oc1cccc(O)c1` as the compound, how does the Potency read?
The Potency was “inactive”.

For `COc1cc(C)c(Cc2cnc(N)nc2N)cc1OC`, which Potency is on record?
The Potency was “inactive”.

Which Potency does the source give for `CC(C)C(=O)c1c(C(C)C)nn2ccccc12` here?
The Potency was “inactive”.

With `O=C(CCOCCOCCOCCOCCC(=O)Nc1c(I)cc(I)c(C(=O)O)c1I)Nc1c(I)cc(I)c(C(=O)O)c1I` as the compound, how does the Potency read?
The Potency was “inactive”.

For `CC(C)(C)NC[C@H](O)COc1nsnc1N1CCOCC1`, which Potency is on record?
The Potency was “inactive”.

For `O=S(=O)(O)c1ccc(O)cc1`, which Potency is on record?
The Potency was “inactive”.
